VP16 counter – VP16 counterscreen qHTS for inhibitors of ROR gamma transcriptional activity | Drosophila S2 Gal4-VP16 UAS-luciferase, luminescence, 20 h | Potency, µM (doses to about 53.6 µM), for inactives: at the top dose activity, negative = inhibition, usual class: inhibitors | actives 3.5% (n = 310,000) | AID 2546, 2010;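 note: Gal4-VP16 expression switched on by copper sulfate through the metallothionein promoter; % is set by controls: 0 for no effect and ±100 for the full control effect; nearly all actives have a fitted effect of over 50% in size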
KB-V1 MDR tox – qHTS assay for MDR1-selective chemotherapeutics: Primary screen using the drug-selected MDR subline cells KB-V1; KB-V1 MDR cells viability, CellTiter-Glo, 72 h; Potency, µM (doses to about 46.1 µM), most hits filed as cytotoxic; actives 3.4% (n = 400,000); note: % is set by controls: 0 for no effect and ±100 for the full control effect; nearly all actives have a fitted effect of over 60% in size
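KB-V1, DMEM (no phenol red) + 10% FBS; cpd pin-transferred, titration series; 72 h, 37 degrees C; CellTiter-Glo, luminescence. Data normalized, curve-fit.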
RORg inh – qHTS for inhibitors of ROR gamma transcriptional activity | actives 5.4% (n = 310,000) | Drosophila S2 Gal4-RORgamma UAS-luciferase reporter, 20 h | Potency, µM (titrated, usually from 53.6 µM), inactives show at the highest dose activity change, negative = inhibition, usual class: inhibitors | AID 2551, 2010; note: % is set by controls: 0 for no effect and ±100 for the full control effect; nearly all actives have a fitted effect of over 60% in size
Target sequence (P51450 whole entry, looked up, the tested form may be a part): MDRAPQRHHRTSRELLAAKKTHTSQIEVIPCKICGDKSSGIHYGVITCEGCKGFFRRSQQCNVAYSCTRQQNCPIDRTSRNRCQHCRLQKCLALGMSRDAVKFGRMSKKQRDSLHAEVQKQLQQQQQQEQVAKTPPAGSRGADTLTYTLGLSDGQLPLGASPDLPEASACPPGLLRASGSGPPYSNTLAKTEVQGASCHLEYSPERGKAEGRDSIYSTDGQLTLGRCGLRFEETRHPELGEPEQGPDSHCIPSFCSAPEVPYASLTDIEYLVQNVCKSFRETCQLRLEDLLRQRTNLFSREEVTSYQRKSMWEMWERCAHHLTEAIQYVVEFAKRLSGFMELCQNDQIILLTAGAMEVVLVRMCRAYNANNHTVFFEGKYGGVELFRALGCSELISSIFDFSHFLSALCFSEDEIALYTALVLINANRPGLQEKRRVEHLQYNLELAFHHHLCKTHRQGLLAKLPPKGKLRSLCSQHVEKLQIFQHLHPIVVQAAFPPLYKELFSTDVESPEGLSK
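ROR gamma transcriptional activity was tracked as Gal4-UAS luciferase output in stably transfected Drosophila Schneider cells, with compound added 1 hr before 700 uM copper sulfate induction and a 20 hr ambient-temperature incubation.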
KB-3-1 tox – qHTS assay for MDR1-selective chemotherapeutics: Primary screen using the parental adenocarcinoma cell KB-3-1; KB-3-1 viability, CellTiter-Glo ATP luminescence, 72 h; Potency, µM (highest dose often 46.1 µM), hits mostly cytotoxic; actives 1.4% (n = 400,000); AID 1347075, 2019; note: % is set by controls: 0 for no effect and ±100 for the full control effect; nearly all actives have a fitted effect of over 60% in size
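Using CellTiter-Glo luminescence, growth of non-resistant KB-3-1 adenocarcinoma cells is assessed 72 h after pin-tool compound addition at 37 °C. Normalized responses across the concentration series yield fitted curves.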
SW480 rereplic – A quantitative high throughput screen for small molecules that induce DNA re-replication in SW480 colon adenocarcinoma cells; SW480 DNA re-replication, Hoechst DNA content imaging, 48 h; Potency, µM (series often up to 46.1 µM), for the others: at the top dose re-replication activation, actives largely listed as activators; actives 1.8% (n = 340,000); AID 624297, 2012; note: % of control where 0% means no effect; nearly all actives have a fitted effect of over 55% in size
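Per well, 250 cells were exposed to pinned compound for 48 hr. Nuclear DNA was visualised with Hoechst (40 min, 37 C) and total object intensity recorded by fluorescence scanning.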
MCF10A rerep – A quantitative high throughput screen for small molecules that induce DNA re-replication in MCF 10a normal breast cells; MCF 10A DNA re-replication, Hoechst nuclear intensity, 48 h; Potency, µM (series often up to 46.1 µM), without a hit: at the highest dose activity, positive = re-replication, hits mostly activators; actives 2.9% (n = 350,000); note: % of control where 0% means no effect; nearly all actives have a fitted effect of over 50% in size
* = called active by the depositor; i = inactive; u = inconclusive; x = not tested or not shown; [ ] = remark or other dose. In the library only some 10% were active in any assay of this set; here they are far more common. Calls come from the whole dose curve; as a rule, active = well fitted curve in the direction sought with a large enough effect; inconclusive = small, poorly fitted or top-dose-only effect, or another doubt; inactive = no such curve, though single readings can be large; an effect the other way counts as inactive or inconclusive. Potency is the fitted concentration of half-maximal effect.

SMILES	VP16 counter	KB-V1 MDR tox	RORg inh	KB-3-1 tox	SW480 rereplic	MCF10A rerep
Cn1c(-c2csc(-c3ccccc3)n2)n[nH]c1=S	-5%	u	7%	u	0%	2%
Cc1cccc(N(CC(=O)N(C)Cc2ccccc2)S(=O)(=O)c2ccccc2)c1C	x	u	x	i	x	x
COC(=O)Cc1ccc(NC(=S)NCCO)cc1	-15%	i	-14%	i	2%[9.22 µM]	-12%
Cc1ccc(-c2nc3sc(CCNC(=O)c4ccc(F)c(F)c4)c(C)n3n2)cc1	x	i	x	i	x	x
COc1cccc(C(=O)c2cn(CC(=O)NCCc3ccccc3)c3nc(C)ccc3c2=O)c1	x	i	x	i	x	x
S=C(CN1CCCC1=S)NCCc1ccccc1	u	i	7.9µM*	i	1%	0%
Cc1ccccc1Nc1nc(N)[nH]c(=O)c1N=O	x	i	x	i	x	x
CC(CNC(=O)c1ccc2nc(Cc3ccccc3)oc2c1)c1ccccc1 (centres undefined)	x	i	x	u	x	x
S=C(NCC1(c2ccccc2)CCCC1)Nc1ccccc1	6.3µM*	i	1.6µM*	u	-3%	-8%
Cc1ccc(C2CC(=O)N(Cc3ccccc3F)c3c2c(C)nn3-c2nc(C)cc(C)n2)cc1 (centres undefined)	x	i	x	i	x	x
COc1cc(C(=O)Oc2cccc(C=O)c2)cc(OC)c1OC	11%	i	-32%	i	16µM*	2%
COc1ccc(O)c(/C=N/NC(=O)c2cccc(N3CCCC3=O)c2)c1	3.5µM*	i	3.5µM*	u	u	3%
CCCCn1c(SCC(=O)Nc2ccccc2C(F)(F)F)nc2ccsc2c1=O	1%	2.6µM*	4%	i	1%	10%
O=c1cc(-c2ccccc2[N+](=O)[O-])oc2ccccc12	1%	15µM*	-28%	i	u	5.2µM*
C=CCNC(=S)NNC(=O)C(CCCC)CC(C)O (centres undefined)	-5%	i	-29%	i	-5%	1%
Nc1nonc1C(=O)NCCNCc1cc(Br)ccc1OCc1ccccc1F	4µM*	u	u	u	5%	25%
COC(=O)[C@@H](Cc1c[nH]c2ccccc12)NC(=O)c1ccc2c(c1)OCO2	u	i	8.9µM*	i	3%	-5%
COc1cccc(CNC(=O)C2Cc3cc(S(=O)(=O)N4CCCCCC4)ccc3N2C(C)=O)c1 (centres undefined)	x	u	x	i	x	x
CSc1ccc(CN2CCC2(C)C(=O)Nc2cccc(NS(C)(=O)=O)c2)cc1 (centres undefined)	x	u	x	i	x	x
Cc1nc2cnc(N(C)C)nc2n(CCc2ccccc2)c1=O	-3%	x	24%	x	x	x
Oc1ccccc1-c1nnc(COc2ccccc2)o1	u	i	10µM*	i	12%	-4%
Cc1ccc(-n2c(Cn3c(C)nc4ccccc43)n[nH]c2=S)cc1	-13%	u	u	i	u	-1%
CCCOC(=O)c1ccc2c(c1)C(=O)N(c1ccccc1)C2=O	2%	i	13%	i	16µM*	u
CC1CN(C(=O)N2c3ccccc3Sc3ccccc32)CC(C)O1 (centres undefined)	3.5µM*	i	31%	i	8%	u
Fc1ccc(/C=C/c2ccc3ccccc3n2)cc1	x	i	x	12µM*	x	x
SMILES	VP16 counter	KB-V1 MDR tox	RORg inh	KB-3-1 tox	SW480 rereplic	MCF10A rerep
Cc1ccc(C(=O)N2CCCN(c3nc4cc5c(cc4cc3C#N)OCO5)CC2)cc1	0%	23µM*	15%	u	13µM*	8.2µM*
COc1ccc(CNC(=O)C(=O)NCC(c2cccs2)S(=O)(=O)c2ccc(C)cc2)cc1 (centres undefined)	x	i	x	i	x	x
Cc1ccc(S(=O)(=O)NC2c3cccc4cccc(c34)C2Sc2nc(C)cc(C)n2)cc1 (centres undefined)	-4%	5.2µM*	-4%	i	-59%	u
O=C(c1ccc(-c2ccc([N+](=O)[O-])cc2)o1)N1CCCC(C(F)(F)F)C1 (centres undefined)	x	i	x	i	-6%	14%
Cc1nc2c(C(=O)NCc3ccc(F)cc3)c[nH]n2c(=O)c1Cl	8%	i	4%	i	2%	2%
CCCCNC(=O)c1cc2nc(-c3ccc(OC)cc3)cc(C(F)(F)F)n2n1	x	i	x	i	x	x
CCOC(=O)[C@]12CCCC=C1N(Cc1cccc3ccccc13)C(=O)[C@H](CC(=O)N1CCSCC1)C2	x	18µM*	x	i	x	x
O=C(NCC(c1ccc(F)cc1)N1CCOCC1)c1ccc([N+](=O)[O-])o1 (centres undefined)	x	u	x	u	10µM*	18µM*
Cc1cc(C)c(C#N)c(SCC2COc3ccccc3O2)n1 (centres undefined)	4%	i	38%	i	-1%	27%
O=C1CS/C(=N/N=C/c2c[nH]c3ccccc23)N1	-8%	i	-28%	i	129%	18µM*
Cc1nc(Nc2cnc(/C=C/c3cc(C(=O)Nc4cccc(C(F)(F)F)c4)ccc3C)cn2)cc(N2CCNCC2)n1	u	u	u	u	16µM*	15µM*
COc1ccc(C(CNC(=O)c2cc3ccccc3cc2OC)N2CCCC2)cc1 (centres undefined)	0%	4.6µM*	5%	i	2%	8%
Cc1cccc(NC(=O)COC(=O)c2cc3ccccc3oc2=O)c1	1%	i	-7%	i	21µM*	0.65µM*
CCc1c(C(=O)N/N=C/c2cccs2)nnn1-c1nonc1N	u	i	13µM*	i	-1%	-4%
FC(F)Sc1ccc(NC(=S)NC(c2ccccc2)c2ccccc2)cc1	u	u	7.1µM*	u	u	3.7µM*
CCN(CC)c1ccc2nc3ccc(N)cc3[n+](-c3ccccc3)c2c1	x	u	x	0.73µM*	u	u
CCOc1ccc(/C=C/c2ccc3ccccc3n2)cc1OCC	x	i	x	u	x	x
COc1cc(C(=O)O/N=C2/C=CC(=O)C(C)=C2C)cc(OC)c1OC	4.5µM*	u	3.5µM*	u	16µM*	23µM*
Cc1ccc(-c2cc3nccc(-c4cc([N+](=O)[O-])ccc4O)n3n2)cc1	x	u	x	23µM*	x	x
CCCCC1CCC(c2ccc(C(N)=O)cc2)CC1 (centres undefined)	3%	u	18%	i	-7%	-6%
